Screening results from PubChem BioAssay.
PTK2B oligo ant = antagonists of Pyk2 self-association, primary screen, Q293 cells, FERM NanoBiT luminescence, HTS | Protein-tyrosine kinase 2-beta (Homo sapiens), Q14289 | stronger effect = lower value | z-score (the deposit names both 25 µM and 10 µM) | 99,000 tested, 0.83% active;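 active = Z-score of -3 or lower, scaled per plate to the spread of control and sample wells; inactive = z-score above -3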;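 note: negative z-score means lost luminescence so less FERM oligomerization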
CYP2C9 activ = human CYP2C9 activators, primary screen, biochemical, luminescence; Cytochrome P450 2C9 (Homo sapiens), P11712; recombinant CYP2C9, luciferin-H conversion; stronger effect = higher value; factor 1 = untreated enzyme, 0 = blocked; activation factor at 5 µM; 96,000 tested, 1.4% active;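 active = activation factor of 2 or more for CYP2C9 at a 5 µM dose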;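 note: 0 = sulfaphenazole-blocked wells and 1 = vehicle-only wells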
CYP2C19 inh = blockers of cytochrome P450 2C19 activity – biochemical, luminescence, ADME assay, primary screen; P33261; CYP2C19 Supersomes, luciferin-H EGE luminescence, 30 min; inhibition, % at 5 µM; 96,000 tested, 21% active;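 active = CYP2C19 inhibition above a set limit at 5 µM in the primary screen, cut at about 50% in these data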;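 note: plate controls were negative control wells for no effect and 2.5 mM tranylcypromine positive control for full effect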
CYP2C9 inh = blockers of cytochrome P450 2C9 activity – biochemical, luminescence, ADME assay, primary screen; inhibition, % at 5 µM; 96,000 tested, 20% active; CYP2C9 Supersomes, luciferin-H conversion;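 active = blocking of liver enzyme CYP2C9 beyond about 50% at 5 µM, limit read from the data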
CYP2C19 activ = human CYP2C19 activators, primary screen, biochemical, luminescence. Cytochrome P450 2C19 (Homo sapiens), P33261. recombinant CYP2C19, luciferin-H EGE luminescence; stronger effect = higher value; 0 = fully inhibited enzyme, 1 = untreated enzyme. activation factor at 5 µM. 96,000 tested, under 10 active. AID 1025, 2008;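 active = activation factor of at least 2 at 5 µM in the primary screen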;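 note: 0 = wells with 2.5 mM tranylcypromine and 1 = vehicle-only wells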
* hit, by the source's call. Most compounds without a hit are left out; they make up all but 28% or so of the library.

For COC(=O)c1ccc(NS(=O)(=O)N(C)C)cc1 the results were PTK2B oligo ant -0.05, CYP2C9 activ 0.2, CYP2C19 inh 87*, CYP2C9 inh 79* and CYP2C19 activ 0.1.
`CCO/C(C)=C1\C(=O)N(CC)c2ccccc21` gave PTK2B oligo ant 0.41, CYP2C9 activ 0.6, CYP2C19 inh 33, CYP2C9 inh 40 and CYP2C19 activ 0.7.
Cc1cccc(CSc2nnc(-c3cccs3)n2Cc2ccco2)c1 was read as PTK2B oligo ant -1.7, CYP2C9 activ 0.5, CYP2C19 inh 69*, CYP2C9 inh 53* and CYP2C19 activ 0.3.
`O=[N+]([O-])c1ccc(CSc2nnc(-c3cnccn3)o2)cc1` gave PTK2B oligo ant -0.59, CYP2C9 activ 0.7, CYP2C19 inh 90*, CYP2C9 inh 31 and CYP2C19 activ 0.1.
Screening CCOC(=O)c1c(-c2cccs2)csc1NC(=O)CN(CC)CC returned PTK2B oligo ant -3.6*, CYP2C9 activ 0.2, CYP2C19 inh 38, CYP2C9 inh 75* and CYP2C19 activ 0.6.
For CN(C)c1ccc(C(=S)N2CCCCCC2)cc1 the results were PTK2B oligo ant 2, CYP2C9 activ 0.8, CYP2C19 inh 53*, CYP2C9 inh 20 and CYP2C19 activ 0.5.
For O=C(NCc1cccnc1)c1ccc(Cl)cc1[N+](=O)[O-] the results were PTK2B oligo ant -0.4, CYP2C9 activ 0.9, CYP2C19 inh 44, CYP2C9 inh 9 and CYP2C19 activ 0.6.
CC(=O)C1=NOC(CNC(=O)c2c(-c3ccccc3Cl)noc2C)C1 (stereo not drawn) was read as PTK2B oligo ant -0.18, CYP2C9 activ 0.9, CYP2C19 inh 10, CYP2C9 inh 7 and CYP2C19 activ 0.9.
Screening C=CCn1c(SC(C)CC)nc(O)cc1=O (stereo not drawn) returned PTK2B oligo ant -4.5*, CYP2C9 activ 0.7, CYP2C19 inh 98*, CYP2C9 inh 26 and CYP2C19 activ 0.
`C=CCn1c(SCC(=O)Nc2cccc3ccccc23)nnc1-c1cnccn1` gave PTK2B oligo ant -0.84, CYP2C9 activ 0.6, CYP2C19 inh 55*, CYP2C9 inh 43 and CYP2C19 activ 0.4.
For CCOC(=O)/C=C1\NC(=O)C(C)S1 (stereo not drawn) the results were PTK2B oligo ant 1.4, CYP2C9 activ 2.1*, CYP2C19 inh 5, CYP2C9 inh -110 and CYP2C19 activ 1.
Screening O=C(Nc1cc(S(=O)(=O)N2CCOCC2)ccc1O)c1ccco1 returned PTK2B oligo ant 0.39, CYP2C9 activ 0.8, CYP2C19 inh 36, CYP2C9 inh 24 and CYP2C19 activ 0.6.
O=C(NC1=NCCS1)c1sc2ccccc2c1Cl was read as PTK2B oligo ant -0.85, CYP2C9 activ 1.1, CYP2C19 inh 20, CYP2C9 inh -14 and CYP2C19 activ 0.8.
Screening N#C/C(=C\Nc1ccc2c(c1)OCCO2)c1nc2ccccc2[nH]1 returned PTK2B oligo ant -1.9, CYP2C9 activ 1, CYP2C19 inh 24, CYP2C9 inh 0 and CYP2C19 activ 0.8.
Screening CC(=O)Nn1c(C)nnc1-n1nc(C)cc1C returned PTK2B oligo ant 0.01, CYP2C9 activ 0.8, CYP2C19 inh 11, CYP2C9 inh 24 and CYP2C19 activ 0.9.
COc1cccc(NC(=O)c2ocnc2C)c1 was read as PTK2B oligo ant 0.39, CYP2C9 activ 0.9, CYP2C19 inh 25, CYP2C9 inh 8 and CYP2C19 activ 0.8.
`Cc1cc(C)cc(N2C(=O)CC(n3ccnc3)C2=O)c1` (stereo not drawn) gave PTK2B oligo ant 0.02, CYP2C9 activ 1, CYP2C19 inh 34, CYP2C9 inh 1 and CYP2C19 activ 0.7.
For COc1cccc(CNC(=O)c2ccc(S(=O)(=O)N3CCCC3)cc2)c1 the results were PTK2B oligo ant -0.06, CYP2C9 activ 0.1, CYP2C19 inh 23, CYP2C9 inh 86* and CYP2C19 activ 0.8.
For NNC(=O)CNC(=O)c1cccc(Br)c1 the results were PTK2B oligo ant 0.07, CYP2C9 activ 0.9, CYP2C19 inh 35, CYP2C9 inh 6 and CYP2C19 activ 0.7.
COc1ccc(NCN2C(=O)CCC2=O)cc1 was read as PTK2B oligo ant 0.44, CYP2C9 activ 0.8, CYP2C19 inh 16, CYP2C9 inh 20 and CYP2C19 activ 0.8.
Screening O=C(CSc1nnc(-c2ccccc2)n1Cc1ccccc1)N1CCCC1 returned PTK2B oligo ant -1.2, CYP2C9 activ 1.1, CYP2C19 inh -5, CYP2C9 inh -6 and CYP2C19 activ 1.1.
CCC(=O)NC(c1ccccc1)c1nc2ccccc2[nH]1 (stereo not drawn) was read as PTK2B oligo ant -0.6, CYP2C9 activ 1.2, CYP2C19 inh 21, CYP2C9 inh -16 and CYP2C19 activ 0.8.
COc1ccc(CCNC(=O)C2CCN(S(=O)(=O)N3CC(C)CC(C)C3)CC2)cc1OC (stereo not drawn) was read as PTK2B oligo ant 0.22, CYP2C9 activ 0.9, CYP2C19 inh -1, CYP2C9 inh 14 and CYP2C19 activ 1.
For O=C(NCc1ccc2c(c1)OCO2)c1cc(-c2ccccc2)on1 the results were PTK2B oligo ant 0.46, CYP2C9 activ 1.2, CYP2C19 inh 4, CYP2C9 inh -16 and CYP2C19 activ 1.
CCc1c(C)nc2cc(-c3ccc(OC)c(OC)c3)nn2c1NCC1CC1 was read as PTK2B oligo ant -1.2, CYP2C9 activ 0.6, CYP2C19 inh 28, CYP2C9 inh 44 and CYP2C19 activ 0.7.
Screening CC(NC(=O)c1ccnc(C(C)(C)C)c1)c1ccccc1 (stereo not drawn) returned PTK2B oligo ant 1.5, CYP2C9 activ 0.4, CYP2C19 inh 56*, CYP2C9 inh 55* and CYP2C19 activ 0.4.
O=C(O)CC(c1ccccc1)c1ccccc1 was read as PTK2B oligo ant 0.46, CYP2C9 activ 0.5, CYP2C19 inh -5, CYP2C9 inh 52* and CYP2C19 activ 1.1.
`O=C(Nc1ccccc1C(=O)N1CCOCC1)c1ccncc1` gave PTK2B oligo ant -0.39, CYP2C9 activ 1.1, CYP2C19 inh -10, CYP2C9 inh -9 and CYP2C19 activ 1.1.
For CN(C)S(=O)(=O)c1cccc(NC(=S)N/N=C/C(c2ccccc2)c2ccccc2)c1 the results were PTK2B oligo ant 0.77.
For CCCCS(=O)(=O)Nc1ccc2c(c1)ncn2C1CCCCC1 the results were PTK2B oligo ant -1.1, CYP2C9 activ 0.2, CYP2C19 inh 11, CYP2C9 inh 85* and CYP2C19 activ 0.9.
Cc1cc(O)c(C(C)C)cc1NC(=O)Cn1nc(C)c2ccccc2c1=O was read as PTK2B oligo ant -0.75, CYP2C9 activ 0.3, CYP2C19 inh 30, CYP2C9 inh 69* and CYP2C19 activ 0.7.
COC(=O)c1c(C(=O)OC)c2cc(C)ccn2c1Cl was read as PTK2B oligo ant 0.27, CYP2C9 activ 0.5, CYP2C19 inh 47, CYP2C9 inh 54* and CYP2C19 activ 0.5.
